Assay outcomes deposited in PubChem by several laboratories.
NTR1 ag = agonists of human NTR1, primary screen, imaging, U2OS cells, beta-arrestin-GFP, high content; Neurotensin receptor type 1 (Homo sapiens), P30989; NTR1-U2OS beta-arrestin-GFP spot imaging, agonist mode; activation, % at 20 µM; actives 0.17% (n = 330,000); AID 493036, 2011;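 active = activation at or above 40% of the spot to cytoplasm intensity ratio, with at least 20 cells analyzed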;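 note: 0% = DMSO without peptide and 100% = 100 nM NTR1 peptide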
Target sequence (P30989 whole entry, looked up): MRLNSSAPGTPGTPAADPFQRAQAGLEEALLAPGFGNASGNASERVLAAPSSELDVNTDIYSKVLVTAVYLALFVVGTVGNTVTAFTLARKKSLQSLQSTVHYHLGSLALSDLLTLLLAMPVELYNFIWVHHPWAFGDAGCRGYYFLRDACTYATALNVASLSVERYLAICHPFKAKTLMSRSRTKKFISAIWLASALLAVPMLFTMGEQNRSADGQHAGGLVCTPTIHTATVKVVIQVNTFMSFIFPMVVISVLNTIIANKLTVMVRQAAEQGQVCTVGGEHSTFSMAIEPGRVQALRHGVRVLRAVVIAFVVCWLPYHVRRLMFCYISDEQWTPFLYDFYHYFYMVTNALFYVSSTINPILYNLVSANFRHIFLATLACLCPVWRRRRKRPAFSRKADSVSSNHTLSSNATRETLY
Platelet DG rel = inhibitors of platelet dense granule secretion, primary screen, cell-based, MLPCN, human platelets | actives 0.22% (n = 300,000) | AID 1663, 2009 | human platelet-rich plasma, SFLLRN dense granule ATP release, luminescence | inhibition, %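 (compounds screened at 7.5 µM in platelet-rich plasma)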;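 active = mean replicate score, as percent of positive control, at or above 50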
GRK2 inh = compounds blocking aptamer binding on GRK2 – biochemical, human GRK2, bead flow cytometry, HTS, primary screen. Beta-adrenergic receptor kinase 1 (Homo sapiens), P25098. FAM-aptamer displacement from GRK2. inhibition of aptamer binding, % at 10 µM. actives 0.59% (n = 330,000). AID 488847, 2010;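 active = inhibition of aptamer binding above 40%, roughly 3 SD of noise, on plates passing a quality check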;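 note: median bead fluorescence of bound FAM aptamer so fluorescent compounds give negative values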
beta cell repl = inducers of MIN6 beta-cell proliferation, primary screen, ATP luminescence, uHTS | proliferation, % at 10 µM | MIN6 cells proliferation, ATPlite luminescence, 48 h; cells starved in 0.2% serum; 100% = growth in 10% serum | actives 0.29% (n = 330,000);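 active = compounds whose signal lies at least 3.5 SD above the mean of all wells on their plate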;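 note: 0% = DMSO-treated cells in low-serum medium and 100% = 10% serum control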
GRK2 CP1 = GRK2 aptamer-displacing inhibitors, retest, confirmation, biochemical, cherry pick 1, bead flow cytometry; aptamer displacement, % at 10 µM; shares compounds with GRK2 inh; bead-bound GRK2, FAM-aptamer displacement; actives 4% (n = 2,000); AID 504451, 2011;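 active = aptamer displacement above 40%, near three times the noise of non-fluorescent compounds, on plates passing quality checks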;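 note: negative values mostly reflect intrinsic compound fluorescence rather than true enhancement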
FAM quench CP1 = aptamer fluorescence quenching in GRK2 counter-screen; Carboxyfluorescein RNA aptamer on beads, flow cytometry quenching; hits give low values; fluorescence response (% of DMSO), % at 10 µM; shares compounds with GRK2 inh; 2,000 tested, under 10 active;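 active = compounds that quench the bead-bound fluorescent RNA probe, cutting fluorescence to under half of the solvent control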;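 note: counterscreen run without GRK2 so only probe quenching by compound is measured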
GRK2 confirm 2 = GRK2 aptamer-displacing inhibitors, hit retest, confirmation, biochemical, cherry pick 2, bead flow cytometry | bead-bound GRK2, FAM-aptamer displacement | shares compounds with GRK2 inh | 360 tested, under 10 active | inhibition of aptamer binding, % at 10 µM;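 active = inhibition of aptamer binding above 40%, about triple the noise seen with nonglowing compounds, on plates passing quality control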;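 note: negative values mostly come from compounds that fluoresce themselves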
FAM quench CP2 = counter-screen for GRK2 binding hits: quenchers of fluorescent RNA aptamer | shares compounds with GRK2 inh | carboxyfluorescein RNA aptamer beads, flow cytometry quenching; hits give low values | fluorescence response vs DMSO, % at 10 µM | 360 tested, under 10 active | AID 588494;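 active = response vs DMSO under 50%, meaning signal dropped by over half, treated as fluorescence quencher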;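 note: labelled aptamer on streptavidin beads without GRK2 as a quench counter-screen; 100% = bead fluorescence of DMSO wells and lower means quenching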
Active calls of the source: *; . = no result given. Hits are enriched below; roughly 1.2% of the tested compounds scored in any of these assays.

SMILES	NTR1 ag	Platelet DG rel	GRK2 inh	beta cell repl	GRK2 CP1	FAM quench CP1	others
Cn1c(=O)c2[nH]c(SCC(=O)c3ccc(F)cc3)nc2n(C)c1=O	0	-12	0	-1	.	.
CCN(C(=O)COC(=O)c1cc(=O)[nH]c2ccccc12)C1CCS(=O)(=O)C1 (configuration not stated)	1	0	49*	1	-16	95
COc1ccc(Cl)cc1NC(=S)NC(=O)c1ccco1	1	.	44*	2	.	.	GRK2 confirm 2=8;FAM quench CP2=100
CC1(c2ccc3ccccc3c2)NC(=O)N(CC(=O)O)C1=O (configuration not stated)	-1	-8	47*	-2	-3	99
COc1cccc(C2c3[nH]c4ccccc4c3C[C@H]3C(=O)N(C4CCN(Cc5ccccc5)CC4)CC(=O)N23)c1 (some centres not stated)	2	-5	0	-7	-12	104
CC(=O)c1cccc(NC(=O)CCS(=O)(=O)c2cccc3nonc23)c1	-1	.	2	1	.	.	GRK2 confirm 2=-21;FAM quench CP2=110
CCCN(C(=O)c1ccc(N2CCCC2=O)cc1)c1c(N)n(Cc2ccccc2)c(=O)[nH]c1=O	0	.	4	2	-8	101
COc1ccc(-c2cn[nH]c2N)cc1	-1	-130	63*	-3	2	82
COc1ccccc1N1CN(S(=O)(=O)c2ccc(C)cc2)c2nc3ccccc3nc21	0	.	4	-1	.	.
O=C(NC1CCCC1)c1cccc(NC(=O)c2ccco2)c1	-1	-2	4	0	2	99
Cc1ccc(C)c(-c2[nH]ncc2CN2CCCC(CO)(Cc3ccccc3C)C2)c1 (configuration not stated)	0	24	2	-5	.	.
CC1CCC(NC(=O)c2cc(Cl)nc3ccccc23)CC1 (configuration not stated)	0	.	2	-1	.	.
CCOC(=O)c1c(-c2ccc(C)c(C)c2)csc1NC(=O)C1CC=CCC1C(=O)O (configuration not stated)	4	7	0	-2	.	.
CS(=O)(=O)c1ccc(NCCc2ccccn2)c([N+](=O)[O-])c1	1	18	60*	2	-2	97
CSc1ccc(C2C(C(=O)c3ccco3)=C(O)C(=O)N2c2nnc(SC)s2)cc1 (configuration not stated)	1	-6	4	-1	.	.
COc1ccc(OC)c(NC(=O)CCN2CCN(c3ccccc3OC)CC2)c1	0	4	0	-1	.	.
CC(C)(C)c1ccc(/C=C2\CCn3c2nc2cc(C(=O)O)ccc2c3=O)cc1	1	0	0	-6	.	.
C=CCOc1ccc(C(=O)CC)cc1OC	1	8	93*	1	4	100
NS(=O)(=O)c1ccc(NC(=S)N2CCN(c3ccccc3Cl)CC2)cc1	4	-9	48*	0	.	.	GRK2 confirm 2=2;FAM quench CP2=334
CCN(CC)CCCN(C(=O)c1ccco1)c1nc(-c2ccc(C)cc2)cs1	2	3	59*	-7	-13	104
CCOC(=O)C(CN1CCCC1)c1ccccc1 (configuration not stated)	2	0	0	-6	.	.
CCOC(=O)c1ccc(N2C(=O)C3CCCN3C2=S)cc1 (configuration not stated)	-1	.	42*	0	.	.	GRK2 confirm 2=-2;FAM quench CP2=103
O=C(NCc1ccon1)C1CCC(=O)N(CCc2cccc(F)c2)C1 (configuration not stated)	0	-9	.	-1	.	.
CCOCCCN(C(=O)c1snc(C(N)=O)c1N)C(C(=O)NCCC(C)C)c1ccc(Cl)cc1 (configuration not stated)	2	-5	0	0	.	.
O=C(CSc1nc2sc3c(c2c(=O)n1-c1ccccc1)CCCC3)NCc1ccco1	6	7	0	-1	.	.
SMILES	NTR1 ag	Platelet DG rel	GRK2 inh	beta cell repl	GRK2 CP1	FAM quench CP1	others
CN(C(=O)c1ccc(NC(=O)Cc2ccc(NC(=O)C3CCN(C(=O)C4CCC4)CC3)cc2)cc1)C1CC1	4	.	69*	-2	2	97
COC(=O)C1CCN(C(=O)COc2ccc(S(=O)(=O)N3CCOCC3)cc2Cl)CC1	1	.	0	0	.	.
COc1cc(/C=C/C(=O)OCC(=O)NCCc2ccc(S(N)(=O)=O)cc2)ccc1OCC#N	1	.	.	-1	.	.
O=C(NC1CCCC1)C(c1ccsc1)N(Cc1ccccc1)C(=O)Cc1cccs1 (configuration not stated)	3	-1	15	-4	-4	106
O=C(CN1C(=O)CSc2ccc(S(=O)(=O)N3CCOCC3)cc21)NCCCN1CCc2ccccc2C1	0	2	1	-2	.	.
COC(=O)c1ccsc1NC(=O)CCS(=O)(=O)c1ccc(Cl)cc1	0	39	1	-6	.	.	GRK2 confirm 2=-38;FAM quench CP2=101
COc1ccc(N2CCN(C(=O)c3ccc(COc4ccc([N+](=O)[O-])cc4)o3)CC2)cc1	5	-2	.	-1	.	.
CCc1c(C)nc(SCC(=O)Nc2ccc3c(c2)OCCO3)[nH]c1=O	2	10	10	-2	.	.
COc1ccccc1NC(=O)c1ccccc1Oc1ccccc1	3	1	41*	-2	0	92
CCN(CC)S(=O)(=O)c1ccc(N2CCCC2)c(NC(=O)Cc2c(F)cccc2Cl)c1	1	-10	2	-3	.	.
Cc1ccc(-c2cc(C(=O)N/N=C/c3ccco3)[nH]n2)cc1	-2	7	87*	-1	-1	100
NC(=O)C1CCN(C(=O)c2ccc(NS(=O)(=O)c3ccc(Br)s3)cc2)CC1	-2	.	.	-3	.	.
C/C(=N\NC(=O)c1cccs1)c1ccc2ccccc2c1	1	6	12	-3	1	102
Cc1ccccc1Cn1nc(C)c(NC(=O)c2nc3n(n2)C(C(F)F)CC(C)N3)c1C (configuration not stated)	0	1	1	1	.	.
